# Assay results published in PMC4336329 (PLoS ONE, 2015).
# Screen size: about 310,000 compounds; about 14,000 (4.5%) showed an effect of 50% or more. Effects have a minus sign here. The entries come from a sample that favours strong results as a whole.
# Target: human ether-à-go-go-related gene (hERG) potassium channel (human, UniProt Q12809)
# Assay: primary screen, population patch clamp on CHO cells stably expressing hERG; higher = less effect of the substance
# 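Further: peak tail current of the secondary pulse compared with the same well before compound.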
# human ether-à-go-go-related gene (hERG) potassium channel, sequence (Q12809 whole entry, looked up): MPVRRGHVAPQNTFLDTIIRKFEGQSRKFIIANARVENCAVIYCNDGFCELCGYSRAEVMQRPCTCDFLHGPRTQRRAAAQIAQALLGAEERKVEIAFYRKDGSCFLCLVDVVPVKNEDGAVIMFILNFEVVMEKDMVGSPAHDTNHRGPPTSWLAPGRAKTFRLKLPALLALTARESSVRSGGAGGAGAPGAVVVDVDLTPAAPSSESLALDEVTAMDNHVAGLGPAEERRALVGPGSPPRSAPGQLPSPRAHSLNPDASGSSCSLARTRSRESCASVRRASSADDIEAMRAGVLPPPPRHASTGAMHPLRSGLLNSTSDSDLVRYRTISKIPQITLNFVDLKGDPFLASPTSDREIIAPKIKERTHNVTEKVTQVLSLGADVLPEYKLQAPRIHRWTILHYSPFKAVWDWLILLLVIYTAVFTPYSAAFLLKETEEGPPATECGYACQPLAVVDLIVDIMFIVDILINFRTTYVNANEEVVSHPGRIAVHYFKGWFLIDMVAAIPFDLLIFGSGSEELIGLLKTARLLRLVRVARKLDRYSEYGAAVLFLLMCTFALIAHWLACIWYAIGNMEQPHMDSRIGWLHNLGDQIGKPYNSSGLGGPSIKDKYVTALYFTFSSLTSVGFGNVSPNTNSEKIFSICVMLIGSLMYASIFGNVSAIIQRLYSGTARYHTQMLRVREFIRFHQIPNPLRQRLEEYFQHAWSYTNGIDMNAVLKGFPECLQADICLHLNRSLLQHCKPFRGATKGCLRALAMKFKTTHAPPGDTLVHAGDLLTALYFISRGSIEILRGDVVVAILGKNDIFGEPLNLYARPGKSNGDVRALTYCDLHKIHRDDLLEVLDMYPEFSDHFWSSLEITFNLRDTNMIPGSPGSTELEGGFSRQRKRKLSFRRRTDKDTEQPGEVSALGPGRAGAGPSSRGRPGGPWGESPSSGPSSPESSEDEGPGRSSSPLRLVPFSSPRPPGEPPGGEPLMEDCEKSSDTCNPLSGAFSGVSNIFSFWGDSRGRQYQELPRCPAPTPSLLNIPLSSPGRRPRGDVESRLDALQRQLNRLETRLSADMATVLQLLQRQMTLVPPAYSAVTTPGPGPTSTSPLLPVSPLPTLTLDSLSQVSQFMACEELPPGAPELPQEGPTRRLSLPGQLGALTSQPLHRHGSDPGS
row,Structure (SMILES),"hERG current change (%, negative = inhibition) at 10uM [%]"
1,CCCCN(CC)CCNC(=O)c1nn(-c2ccc(OC)cc2)c(=O)c2c1c1ccccc1n2C,0.748
2,CN=C1c2cc3cc(OC)ccc3n2CCN1C.Cl,-53
3,Cc1ccc(OC(C)C(=O)Nc2ccccc2C(=O)N2CCN(C)CC2)cc1 (stereo not shown),-5.11
4,Nc1nc2n(n1)C(=O)CC(c1ccccc1[N+](=O)[O-])N2 (stereo not shown),41.7
5,O=C(COc1ccccc1)N1CCN(c2nnc(-c3ccccc3)c3ccccc23)CC1,-65.3
6,CCC1CCCCN1CCNS(=O)(=O)c1ccc2c(c1)CCN2C(C)=O (stereo not shown),-1.09
7,CN(c1ccc(OC(=O)CC2OC(=O)c3ccccc32)cc1)S(=O)(=O)c1ccccc1 (stereo not shown),-8.52
8,O=C(c1ccccc1Oc1ccc([N+](=O)[O-])cc1)N1CCOCC1,-52
9,CC(=O)NCCn1c(SCC(=O)Nc2ccc(C)cc2)nc2ccccc2c1=O,5.81
10,CC12CCC3C(CC=C4CC(O)CCC43C)C1C/C(=C\c1cccc(F)c1)C2=O (stereo not shown),7.89
11,O=S(=O)(c1ccc(-n2cnnn2)cc1)N1CCN(c2ccccc2F)CC1,-3.2
12,CC(C)CCNC(=O)C1CCC(=O)N1CCc1ccccc1 (stereo not shown),9.14
13,O=C(Nc1ccccc1N1CCCC1)c1ccc(Cl)c(S(=O)(=O)N2CCOCC2)c1,-41.4
14,COc1ccccc1CSc1ncc(-c2ccc([N+](=O)[O-])cc2)[nH]1,-13.8
15,Clc1ccc(C2[C@H]3CN(CC4CCCCC4)[C@H](c4ccccc4)C34CC2(c2cccnc2)C4)cn1 (stereo partly shown),-26.1
16,Cc1cc(C)c(C(=O)CN2C(=O)NC3(CCC(C)CC3)C2=O)cc1C (stereo not shown),11.1
17,CC(=O)Nc1ccc2nc(CN3CCN(CC=C(C)C)C(CCO)C3)ccc2c1 (stereo not shown),11.5
18,CN(C)CCCN(C(=O)c1ccc(S(=O)(=O)N2CCc3ccccc32)cc1)c1nc2ccc(F)cc2s1.Cl,-13.7
19,Cc1ccc(-c2nn(-c3cc(Cl)ccc3[N+](=O)[O-])c(=O)c3ccccc23)cc1,-22.1
20,CC(C)NC(=O)C(Cc1ccccc1)N1C(=O)c2ccccc2C1=O (stereo not shown),-4.63
21,O=C(NCC(=O)N1CCN(S(=O)(=O)/C=C/c2ccccc2)CC1)c1ccc(Cl)cc1,-23.1
22,O=C1CC(N2CCN(c3ccc(F)cc3)CC2)C(=O)N1c1ccc(F)cc1 (stereo not shown),1.07

row,Structure (SMILES),"hERG current change (%, negative = inhibition) at 10uM [%]"
1,CC(C)c1cc(C(=O)N2CCCC(C(=O)c3ccc4ccccc4c3)C2)on1 (stereo not shown),-21.8
2,c1ccc(-n2ncc3c(NCCCN4CCOCC4)ncnc32)cc1,-11
3,NC(=O)c1nsc(C(=O)N(Cc2cccnc2)C(C(=O)NCc2ccc(F)cc2)c2ccc(O)cc2)c1N (stereo not shown),-1.96
4,COc1cccc(N2CCN(CC(=O)Nc3ccccc3C(=O)NCCc3ccccc3)CC2)c1,89.9
5,Cc1ncc(CN2CCN(C3CCCC3)C(CCO)C2)s1 (stereo not shown),27.6
6,Cc1ccc2c(CC(=O)N3CCN(c4ccccc4)CC3)coc2c1,-22
7,CCN(CC)CCNCc1cc(Br)ccc1OCC(=O)NCc1ccccc1.Cl,-83.2
8,COc1ccc(C(CNC(=O)c2oc3cc(C)c(Cl)cc3c2C)N2CCCCC2)cc1 (stereo not shown),16.3
9,Cc1ccc2oc(C(=O)NCCC3CCCCO3)c(C)c2c1 (stereo not shown),-11.5
10,OCCC1CN(Cc2c(O)ccc3ccccc23)CCN1CCc1ccccc1 (stereo not shown),-27.1
11,COc1ccccc1OCCCCN1CCCCC1,-1.89
12,O=Cc1ccccc1-c1cn(CN2C(=O)c3ccccc3C2=O)nn1,3.42
13,C=CCNCCOc1c(C)cc(C)cc1Cl.O=C(O)C(=O)O,-21.2
14,CN1CCN(c2ccc(C(=O)c3ccccc3)cc2[N+](=O)[O-])CC1,-53.1
15,Cc1ccc2c(c1)NCCO2,4.46
16,CCOC(=O)c1cc2c(=O)n3ccccc3nc2n(Cc2ccco2)c1=NC(=O)c1ccccc1OC,-68.9
17,COc1ccc(N2CCN(Cc3nc(N)nc(Nc4ccccc4OC)n3)CC2)cc1,-62
18,CCCn1c(Cc2ccccc2)nnc1SCC(=O)N1CCOCC1,16.7
19,O=C(NCc1ccccc1Cl)c1ccc(CS(=O)Cc2ccc(Cl)cc2)o1 (stereo not shown),-46.9
20,O=C1CN=C(c2ccccc2)c2cc(Br)ccc2N1Cc1cc(=O)n2ccccc2n1,-51.7
21,COc1ccc(-c2nn(CCC#N)cc2C(=O)Nc2ccccc2)cc1OC,-6.03
22,CCOC(=O)c1c(NC(=O)C2=C(C)NC(=S)NC2c2ccc(CC)cc2)sc(C)c1C (stereo not shown),7.47

row,Structure (SMILES),"hERG current change (%, negative = inhibition) at 10uM [%]"
1,CCCCCCCCN[C@H](C)[C@@H](O)c1ccc(SC(C)C)cc1,-67.4
2,Cc1ccc(CSCc2ccc(C(=O)NCCCN3CCOCC3)o2)cc1,-51.8
3,CSc1nc2c(c(=O)[nH]1)C(c1ccncc1)C(C(=O)OC(C)C)=C(C)N2 (stereo not shown),-0.441
4,CCCN1CCN(C(=O)c2cccc3c2C(=O)N(CCOC)C3)CC1,13
5,CCCNC(=O)c1cc(Cl)c(NC(=O)C2=C(C)OCCS2)cc1OC,-14.5
6,O=C(NCC1CC1)c1cc(-c2ccccc2)nn1CC1CC(c2cccnc2)=NO1 (stereo not shown),-25
7,CCCCN(CCCC)C(=O)CCS(=O)(=O)c1ccc2c(c1)n(C)c(=O)c(=O)n2C,-69.2
8,CC1=CC(C)(C)N(C(=O)c2ccccc2)c2ccccc21,-8.02
9,CCN(CC)CCn1nc2c3c(cccc3c1=O)-c1ccccc1-2,-70.2
10,O=C(O)Cc1ccc(NC(=O)c2cnccn2)cc1,26.1
11,O=C(NNCC(O)COc1ccccc1)c1ccccc1 (stereo not shown),1.06
12,Cc1cccc(NCc2ccc([N+](=O)[O-])s2)c1,-26.7
13,CN(C)CCCN(C(=O)c1ccc(S(=O)(=O)N2CCc3ccccc32)cc1)c1nc2ccc(Cl)cc2s1.Cl,10.5
14,CC(=O)Nc1ccc(NC(=O)CSc2nnc3ccc(-c4cccnc4)nn23)cc1,19.8
15,COc1ccc(NC(=O)CSc2nnc3ccc(-c4cccnc4)nn23)cc1,-46.4
16,O=C(CCNC(=O)c1ccc([N+](=O)[O-])cc1)Nc1cccc(S(=O)(=O)N2CCCCCC2)c1,-75.1
17,C=CCc1ccc(OCCCNCc2ccccc2)c(OC)c1.O=C(O)C(=O)O,-57.4
18,CCC(=O)N1CCN(c2ccc(Cl)cc2NC(=S)NC(=O)c2ccco2)CC1,-0.88
19,COc1cccc(C(=O)C2CCCN(Cc3cccn3-c3ccccn3)C2)c1 (stereo not shown),-76.5
20,NC(=O)COC(=O)c1ccc(Cl)c(S(=O)(=O)N2CCCCCC2)c1,-4.36
21,CN1C2CCC1CC(OC(=O)c1c[nH]c3ccccc13)C2.Cl (stereo not shown),-40.2
22,Cl.O=C(CCCN1CCOC(c2ccccc2)C1)c1ccc(F)cc1 (stereo not shown),-60.7

row,Structure (SMILES),"hERG current change (%, negative = inhibition) at 10uM [%]"
1,CN(CC(=O)Nc1ccccc1Cl)C(=O)COC(=O)C1CC1,-2.87
2,COc1ccc2c(c1)CC/C(=C/c1ccco1)C2=O,10.7
3,Cn1c(NNC(=O)c2cccc3ccccc23)cc(=O)n(C)c1=O,6.73
4,CCc1cccc(C)c1N(C(=O)Cn1c(CO)nc2ccccc21)C(C)COC (stereo not shown),-5.89
5,COc1cccc(C(=O)/C=C/Nc2ccc(S(=O)(=O)Nc3nc(C)cc(C)n3)cc2)c1,-1.4
6,O=C(NCc1cccs1)c1cc2c(s1)CS(=O)(=O)C2,-0.732
7,Cc1cccc(C(=O)NNC(=O)c2csc(N3CCOCC3)n2)c1C,-9.89
8,COC(=O)CN1C(=O)Nc2ccc(Br)cc2C1c1ccccc1 (stereo not shown),-14.6
9,CCc1oc(C(=O)OC)cc1CSC(=N)N.Cl,12
10,Cc1sc2nc(SCC(=O)N3CCN(CCO)CC3)n(-c3ccccc3)c(=O)c2c1C,-3.7
11,CCC(NC(=O)c1cc(COc2cncc(Cl)c2)on1)c1ccncc1 (stereo not shown),8.75
12,CCc1c(C)nc2ncnn2c1N1CCCC(C(=O)Nc2cc(F)ccc2C)C1 (stereo not shown),-40.6
13,O=C(NCc1ccc2c(c1)OCO2)C(=O)NCC(c1ccco1)N1CCN(c2ccccc2)CC1 (stereo not shown),16
14,CN1CCC(OC(=O)COc2ccccc2)CC1.Cl,15.1
15,COC(=O)/C(=C/c1ccc(F)cc1)NC(C)=O,-0.211
16,CCCc1[nH]n(-c2ccc([N+](=O)[O-])cc2)c(=O)c1C(C)=NCc1ccncc1,-52.4
17,Cc1nc2nc(C)c(CCC(=O)NCCC3=CCCCC3)c(C)n2n1,4.49
18,CCOC(=O)C1=C(N)Oc2ccc3ccccc3c2C1c1cccnc1 (stereo not shown),0.98
19,CC[N+](CC)(CC#CCO)CC#Cc1ccccc1.[Br-],33.7
